# Data taken from PMC7862700, “An all-to-all approach to the identification of sequence-specific readers for epigenetic DNA modifications on cytosine”.
# What was measured:
# Experiment in all cases: DAPPL (digital affinity profiling via proximity ligation, sequencing); 10 mM Tris-HCl pH 7.5, 50 mM NaCl, 1 mM DTT, 4% glycerol, room temperature, 30 min; GST-TFs on glutathione beads, 16-mer random dsDNA library, 0.1% formaldehyde crosslink after washing; high values mean tight binding
# FLI1 = molecular target: T1, FLI1 (Homo sapiens, UniProt Q01543 1-452); settings: protein: recombinant; tags: N-terminal GST; dsDNA, one strand shown
# T1 sequence: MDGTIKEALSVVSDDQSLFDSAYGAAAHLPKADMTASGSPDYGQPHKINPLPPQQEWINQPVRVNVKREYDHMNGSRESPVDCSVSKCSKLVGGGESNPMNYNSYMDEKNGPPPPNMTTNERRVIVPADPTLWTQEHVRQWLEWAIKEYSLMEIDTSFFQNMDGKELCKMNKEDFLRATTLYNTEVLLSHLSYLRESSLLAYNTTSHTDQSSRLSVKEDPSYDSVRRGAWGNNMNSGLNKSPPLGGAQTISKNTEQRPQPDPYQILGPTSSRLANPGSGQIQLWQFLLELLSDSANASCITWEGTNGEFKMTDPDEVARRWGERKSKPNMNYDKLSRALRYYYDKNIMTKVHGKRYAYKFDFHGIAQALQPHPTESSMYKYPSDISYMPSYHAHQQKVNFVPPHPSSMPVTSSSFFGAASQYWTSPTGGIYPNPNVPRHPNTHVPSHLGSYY
# Outline: (§1)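 Pools were built from human transcription factors expressed in yeast as GST fusions, captured on glutathione beads and DNA-barcoded, along with a tag-only sample. Incubation with 200 nmole of a 16-mer random double-stranded DNA library lasted 30 min at room temperature in Tris/NaCl/DTT/glycerol buffer, and was followed by washing, 0.1% formaldehyde crosslinking, proximity ligation, PCR amplification and Illumina NextSeq500 sequencing. Binding signal is the quotient of each hexamer's read frequency for a factor and its frequency for the tag-only sample.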
# ELK1 = molecular target: T2, ELK1 (Homo sapiens, UniProt P19419 1-428); settings: protein: recombinant; tags: N-terminal GST; dsDNA, one strand shown
# T2 sequence: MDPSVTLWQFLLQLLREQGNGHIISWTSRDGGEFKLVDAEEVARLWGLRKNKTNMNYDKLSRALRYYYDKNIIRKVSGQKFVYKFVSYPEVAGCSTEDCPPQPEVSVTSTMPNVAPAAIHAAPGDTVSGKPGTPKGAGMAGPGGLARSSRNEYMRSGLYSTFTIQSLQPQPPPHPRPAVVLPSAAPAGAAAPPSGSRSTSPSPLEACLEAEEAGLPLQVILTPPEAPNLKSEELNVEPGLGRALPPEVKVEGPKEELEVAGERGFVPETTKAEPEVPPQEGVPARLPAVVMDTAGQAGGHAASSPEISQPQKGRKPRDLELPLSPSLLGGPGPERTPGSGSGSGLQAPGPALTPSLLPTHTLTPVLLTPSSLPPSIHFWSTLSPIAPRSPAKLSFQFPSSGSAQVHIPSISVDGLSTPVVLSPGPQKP
# Outline: as §1
# GABPA = molecular target: T3, GABPA (Homo sapiens, UniProt Q06546 1-454); settings: protein: recombinant; tags: N-terminal GST; dsDNA, one strand shown
# T3 sequence: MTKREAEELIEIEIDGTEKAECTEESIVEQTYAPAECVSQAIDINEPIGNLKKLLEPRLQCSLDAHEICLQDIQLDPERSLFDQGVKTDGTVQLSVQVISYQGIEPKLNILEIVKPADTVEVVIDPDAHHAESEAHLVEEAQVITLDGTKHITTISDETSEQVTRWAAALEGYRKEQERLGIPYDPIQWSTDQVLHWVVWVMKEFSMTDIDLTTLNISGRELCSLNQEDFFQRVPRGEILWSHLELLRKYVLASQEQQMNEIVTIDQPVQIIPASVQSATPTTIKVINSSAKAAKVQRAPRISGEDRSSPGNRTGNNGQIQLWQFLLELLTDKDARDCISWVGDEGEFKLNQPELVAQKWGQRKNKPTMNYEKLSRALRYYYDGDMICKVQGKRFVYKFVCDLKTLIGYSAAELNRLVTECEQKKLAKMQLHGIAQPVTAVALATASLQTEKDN
# Outline: as §1
# ERG = molecular target: T4, ERG (Homo sapiens, UniProt P11308 1-479); settings: protein: recombinant; tags: N-terminal GST; dsDNA, one strand shown
# T4 sequence: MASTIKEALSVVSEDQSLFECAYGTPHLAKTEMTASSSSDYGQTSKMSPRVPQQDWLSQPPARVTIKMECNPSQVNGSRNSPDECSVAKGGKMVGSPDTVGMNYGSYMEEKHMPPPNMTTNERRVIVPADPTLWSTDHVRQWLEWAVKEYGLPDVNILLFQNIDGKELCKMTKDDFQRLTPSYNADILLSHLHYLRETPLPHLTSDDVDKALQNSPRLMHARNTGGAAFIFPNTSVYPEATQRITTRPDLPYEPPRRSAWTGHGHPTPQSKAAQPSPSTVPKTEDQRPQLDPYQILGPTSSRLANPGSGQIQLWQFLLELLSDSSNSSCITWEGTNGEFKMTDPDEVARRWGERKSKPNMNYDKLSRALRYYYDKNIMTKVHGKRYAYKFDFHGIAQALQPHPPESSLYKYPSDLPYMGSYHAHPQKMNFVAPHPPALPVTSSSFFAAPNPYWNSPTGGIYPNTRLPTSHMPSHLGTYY
# Outline: as §1
# ELF1 = ELF1 (Homo sapiens, UniProt P32519 1-619); settings: protein: recombinant; tags: N-terminal GST; dsDNA, one strand shown
# ELF1, sequence (P32519 whole entry): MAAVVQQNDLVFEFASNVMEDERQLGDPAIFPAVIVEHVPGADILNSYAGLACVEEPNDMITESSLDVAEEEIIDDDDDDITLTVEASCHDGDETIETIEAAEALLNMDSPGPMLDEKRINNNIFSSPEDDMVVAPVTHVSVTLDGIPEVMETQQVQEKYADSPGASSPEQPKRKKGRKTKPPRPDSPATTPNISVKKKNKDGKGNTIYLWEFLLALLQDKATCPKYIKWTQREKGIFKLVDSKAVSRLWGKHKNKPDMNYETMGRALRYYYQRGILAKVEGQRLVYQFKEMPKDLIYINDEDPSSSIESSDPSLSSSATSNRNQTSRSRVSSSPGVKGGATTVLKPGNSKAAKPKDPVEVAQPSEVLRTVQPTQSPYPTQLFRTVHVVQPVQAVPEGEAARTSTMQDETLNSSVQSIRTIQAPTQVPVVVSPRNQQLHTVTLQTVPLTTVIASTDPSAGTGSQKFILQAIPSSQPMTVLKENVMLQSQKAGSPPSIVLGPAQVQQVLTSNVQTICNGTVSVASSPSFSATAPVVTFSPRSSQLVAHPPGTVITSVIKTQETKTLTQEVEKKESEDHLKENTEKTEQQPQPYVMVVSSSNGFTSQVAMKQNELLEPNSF
# Outline: as §1
# EHF = molecular target: T5, EHF (Homo sapiens, UniProt Q9NZC4 1-300); settings: protein: recombinant; tags: N-terminal GST; dsDNA, one strand shown
# T5 sequence: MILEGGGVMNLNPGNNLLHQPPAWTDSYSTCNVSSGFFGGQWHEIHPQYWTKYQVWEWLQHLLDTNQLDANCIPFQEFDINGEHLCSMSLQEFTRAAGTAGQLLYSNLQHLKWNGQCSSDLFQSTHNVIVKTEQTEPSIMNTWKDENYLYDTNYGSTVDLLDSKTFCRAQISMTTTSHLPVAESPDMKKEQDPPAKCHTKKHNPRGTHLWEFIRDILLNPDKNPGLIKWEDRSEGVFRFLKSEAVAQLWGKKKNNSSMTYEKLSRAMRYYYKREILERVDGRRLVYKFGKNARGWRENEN
# Outline: as §1
# SPI1 = SPI1 (Homo sapiens, UniProt P17947 1-270); settings: protein: recombinant; tags: N-terminal GST; dsDNA, one strand shown
# Outline: as §1
# SPIB = SPIB (Homo sapiens, UniProt Q01892 1-262); settings: protein: recombinant; tags: N-terminal GST; dsDNA, one strand shown
# SPIB, sequence (Q01892 whole entry): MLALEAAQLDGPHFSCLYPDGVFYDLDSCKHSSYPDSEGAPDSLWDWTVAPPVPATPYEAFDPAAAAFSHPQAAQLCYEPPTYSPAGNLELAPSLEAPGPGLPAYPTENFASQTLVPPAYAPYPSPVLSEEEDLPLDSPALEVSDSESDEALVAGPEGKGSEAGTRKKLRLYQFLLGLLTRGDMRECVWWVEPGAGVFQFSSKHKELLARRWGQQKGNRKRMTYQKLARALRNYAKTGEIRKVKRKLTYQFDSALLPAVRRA
# Outline: as §1
# ELK3 = molecular target: T6, ELK3 (Homo sapiens, UniProt P41970 1-407); settings: protein: recombinant; tags: N-terminal GST; dsDNA, one strand shown
# T6 sequence: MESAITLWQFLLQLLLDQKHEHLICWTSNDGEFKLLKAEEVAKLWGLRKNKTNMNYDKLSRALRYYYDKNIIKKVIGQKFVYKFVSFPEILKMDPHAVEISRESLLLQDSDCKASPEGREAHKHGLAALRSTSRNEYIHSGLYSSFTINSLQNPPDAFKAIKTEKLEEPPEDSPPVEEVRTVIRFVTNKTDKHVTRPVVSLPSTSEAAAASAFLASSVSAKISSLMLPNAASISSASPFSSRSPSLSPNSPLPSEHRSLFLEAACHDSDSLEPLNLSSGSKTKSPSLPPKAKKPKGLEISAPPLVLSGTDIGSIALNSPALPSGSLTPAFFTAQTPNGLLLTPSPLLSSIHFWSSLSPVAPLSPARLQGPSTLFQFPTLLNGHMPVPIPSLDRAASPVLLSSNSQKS
# Outline: as §1
# FEV = molecular target: T7, FEV (Homo sapiens, UniProt Q99581 1-238); settings: protein: recombinant; tags: N-terminal GST; dsDNA, one strand shown
# T7 sequence: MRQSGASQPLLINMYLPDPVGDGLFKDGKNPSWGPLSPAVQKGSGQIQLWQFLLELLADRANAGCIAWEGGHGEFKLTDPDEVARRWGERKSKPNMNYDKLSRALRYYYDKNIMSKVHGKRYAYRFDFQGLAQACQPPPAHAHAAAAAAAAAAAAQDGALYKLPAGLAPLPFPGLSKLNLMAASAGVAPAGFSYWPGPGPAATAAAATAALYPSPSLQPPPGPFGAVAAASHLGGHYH
# Outline: as §1
# ETV5 = ETV5 (Homo sapiens, UniProt P41161 1-510); settings: protein: recombinant; tags: N-terminal GST; dsDNA, one strand shown
# ETV5, sequence (P41161 whole entry): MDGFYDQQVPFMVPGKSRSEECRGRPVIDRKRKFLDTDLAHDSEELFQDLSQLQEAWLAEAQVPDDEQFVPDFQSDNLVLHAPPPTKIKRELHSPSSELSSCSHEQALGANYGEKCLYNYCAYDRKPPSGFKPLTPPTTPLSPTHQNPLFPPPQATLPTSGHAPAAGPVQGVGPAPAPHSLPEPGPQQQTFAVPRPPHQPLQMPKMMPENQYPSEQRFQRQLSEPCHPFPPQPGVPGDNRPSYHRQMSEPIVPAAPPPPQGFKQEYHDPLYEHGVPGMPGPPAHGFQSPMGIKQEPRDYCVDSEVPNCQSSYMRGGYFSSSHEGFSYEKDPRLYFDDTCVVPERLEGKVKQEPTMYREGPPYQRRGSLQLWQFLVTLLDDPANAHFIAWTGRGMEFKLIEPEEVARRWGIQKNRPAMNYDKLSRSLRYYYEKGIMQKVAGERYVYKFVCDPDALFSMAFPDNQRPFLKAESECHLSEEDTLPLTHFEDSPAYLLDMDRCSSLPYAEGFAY
# Outline: as §1
# HSF1 = HSF1 (Homo sapiens, UniProt Q00613 1-529); settings: protein: recombinant; tags: N-terminal GST; chain copies: 3; dsDNA, one strand shown
# HSF1, sequence (Q00613 whole entry): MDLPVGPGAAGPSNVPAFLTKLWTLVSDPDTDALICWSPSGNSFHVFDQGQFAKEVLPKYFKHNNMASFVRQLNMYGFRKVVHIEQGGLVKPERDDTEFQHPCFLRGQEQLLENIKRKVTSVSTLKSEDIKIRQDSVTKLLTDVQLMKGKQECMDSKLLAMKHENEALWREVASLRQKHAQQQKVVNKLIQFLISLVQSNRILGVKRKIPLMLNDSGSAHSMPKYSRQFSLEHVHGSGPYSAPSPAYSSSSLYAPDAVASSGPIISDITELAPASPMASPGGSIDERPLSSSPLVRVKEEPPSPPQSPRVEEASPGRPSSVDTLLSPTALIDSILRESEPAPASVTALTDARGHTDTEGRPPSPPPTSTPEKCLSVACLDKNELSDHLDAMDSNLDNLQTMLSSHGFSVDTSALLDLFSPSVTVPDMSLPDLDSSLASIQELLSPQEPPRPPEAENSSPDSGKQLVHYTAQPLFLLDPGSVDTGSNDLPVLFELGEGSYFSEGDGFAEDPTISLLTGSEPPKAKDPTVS
# Outline: as §1
# SPIC = molecular target: T8, SPIC (Homo sapiens, UniProt Q8N5J4 1-248); settings: protein: recombinant; tags: N-terminal GST; dsDNA, one strand shown
# T8 sequence: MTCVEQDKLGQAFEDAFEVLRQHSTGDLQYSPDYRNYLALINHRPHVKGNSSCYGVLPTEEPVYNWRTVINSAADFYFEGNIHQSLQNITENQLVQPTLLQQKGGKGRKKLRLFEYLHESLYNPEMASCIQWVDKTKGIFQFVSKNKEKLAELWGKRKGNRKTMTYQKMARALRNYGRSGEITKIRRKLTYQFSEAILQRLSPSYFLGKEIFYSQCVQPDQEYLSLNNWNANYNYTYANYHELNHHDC
# Outline: as §1
# ELF4 = ELF4 (Homo sapiens, UniProt Q99607 1-663); settings: protein: recombinant; tags: N-terminal GST; dsDNA, one strand shown
# ELF4, sequence (Q99607 whole entry): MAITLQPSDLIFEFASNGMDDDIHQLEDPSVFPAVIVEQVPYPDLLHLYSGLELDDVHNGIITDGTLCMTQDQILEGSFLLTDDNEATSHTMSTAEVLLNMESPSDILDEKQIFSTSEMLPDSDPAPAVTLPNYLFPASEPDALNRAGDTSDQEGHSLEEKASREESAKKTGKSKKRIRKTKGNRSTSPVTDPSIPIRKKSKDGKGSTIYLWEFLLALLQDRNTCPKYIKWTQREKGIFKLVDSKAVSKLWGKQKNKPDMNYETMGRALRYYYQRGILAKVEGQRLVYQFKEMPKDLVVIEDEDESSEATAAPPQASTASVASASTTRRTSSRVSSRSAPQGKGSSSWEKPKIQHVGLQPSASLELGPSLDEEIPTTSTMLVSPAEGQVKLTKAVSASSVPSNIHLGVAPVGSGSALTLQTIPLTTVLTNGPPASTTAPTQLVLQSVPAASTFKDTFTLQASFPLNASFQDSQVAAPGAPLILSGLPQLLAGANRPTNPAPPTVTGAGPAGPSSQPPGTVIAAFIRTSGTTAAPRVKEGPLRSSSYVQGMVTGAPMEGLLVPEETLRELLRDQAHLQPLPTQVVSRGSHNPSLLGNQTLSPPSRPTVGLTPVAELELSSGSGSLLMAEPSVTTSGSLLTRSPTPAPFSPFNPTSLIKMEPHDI
# Outline: as §1
# ELK4 = molecular target: T9, ELK4 (Homo sapiens, UniProt P28324-2 1-405); settings: protein: recombinant; tags: N-terminal GST; dsDNA, one strand shown
# T9 sequence: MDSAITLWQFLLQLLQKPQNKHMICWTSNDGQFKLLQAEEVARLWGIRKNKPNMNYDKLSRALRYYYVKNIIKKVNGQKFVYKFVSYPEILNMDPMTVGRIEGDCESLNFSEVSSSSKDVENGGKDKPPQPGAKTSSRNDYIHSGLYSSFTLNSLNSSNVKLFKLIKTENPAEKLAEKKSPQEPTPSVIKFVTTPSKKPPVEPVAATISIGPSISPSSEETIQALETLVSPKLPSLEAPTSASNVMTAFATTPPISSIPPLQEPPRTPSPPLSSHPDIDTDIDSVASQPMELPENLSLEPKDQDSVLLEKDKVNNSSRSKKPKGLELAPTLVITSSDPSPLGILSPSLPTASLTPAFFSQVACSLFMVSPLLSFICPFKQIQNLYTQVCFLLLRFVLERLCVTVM
# Outline: as §1
# ETV2 = molecular target: T10, ETV2 (Homo sapiens, UniProt O00321 1-342); settings: protein: recombinant; tags: N-terminal GST; dsDNA, one strand shown
# T10 sequence: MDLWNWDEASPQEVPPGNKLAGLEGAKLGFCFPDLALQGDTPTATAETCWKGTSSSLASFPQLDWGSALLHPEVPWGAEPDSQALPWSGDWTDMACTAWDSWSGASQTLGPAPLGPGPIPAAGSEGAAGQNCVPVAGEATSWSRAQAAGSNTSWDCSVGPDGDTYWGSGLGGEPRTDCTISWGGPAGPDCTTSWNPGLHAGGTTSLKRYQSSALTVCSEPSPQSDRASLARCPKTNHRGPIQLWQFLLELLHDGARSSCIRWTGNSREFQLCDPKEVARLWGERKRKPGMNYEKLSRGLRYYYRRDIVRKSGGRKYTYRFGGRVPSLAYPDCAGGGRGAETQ
# Outline: as §1
# ELF3 = molecular target: T11, ELF3 (Homo sapiens, UniProt P78545 1-371); settings: protein: recombinant; tags: N-terminal GST; dsDNA, one strand shown
# T11 sequence: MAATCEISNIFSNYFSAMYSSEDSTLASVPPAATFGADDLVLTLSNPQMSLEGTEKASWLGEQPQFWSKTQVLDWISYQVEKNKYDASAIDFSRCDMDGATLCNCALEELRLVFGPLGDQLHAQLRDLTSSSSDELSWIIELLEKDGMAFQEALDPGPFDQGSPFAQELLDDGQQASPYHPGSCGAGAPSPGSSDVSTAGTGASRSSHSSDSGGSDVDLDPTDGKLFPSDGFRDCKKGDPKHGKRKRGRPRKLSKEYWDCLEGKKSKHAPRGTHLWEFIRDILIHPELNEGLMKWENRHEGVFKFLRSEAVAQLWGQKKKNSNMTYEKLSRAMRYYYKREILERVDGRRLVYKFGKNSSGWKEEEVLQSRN
# Outline: as §1
# CRX = CRX (Homo sapiens, UniProt O43186 1-299); settings: protein: recombinant; tags: N-terminal GST; dsDNA, one strand shown
# CRX, sequence (O43186 whole entry): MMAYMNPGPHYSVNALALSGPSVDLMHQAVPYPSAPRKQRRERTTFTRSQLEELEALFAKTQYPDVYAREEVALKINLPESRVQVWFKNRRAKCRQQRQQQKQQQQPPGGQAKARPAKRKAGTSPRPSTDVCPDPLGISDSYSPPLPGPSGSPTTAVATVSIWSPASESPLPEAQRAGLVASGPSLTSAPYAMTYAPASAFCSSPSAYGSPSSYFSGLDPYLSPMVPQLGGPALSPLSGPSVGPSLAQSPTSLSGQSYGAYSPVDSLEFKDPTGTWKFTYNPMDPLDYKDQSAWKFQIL
# Outline: as §1
# ETV1 = ETV1 (Homo sapiens, UniProt P50549 1-477); settings: protein: recombinant; tags: N-terminal GST; dsDNA, one strand shown
# ETV1, sequence (P50549 whole entry): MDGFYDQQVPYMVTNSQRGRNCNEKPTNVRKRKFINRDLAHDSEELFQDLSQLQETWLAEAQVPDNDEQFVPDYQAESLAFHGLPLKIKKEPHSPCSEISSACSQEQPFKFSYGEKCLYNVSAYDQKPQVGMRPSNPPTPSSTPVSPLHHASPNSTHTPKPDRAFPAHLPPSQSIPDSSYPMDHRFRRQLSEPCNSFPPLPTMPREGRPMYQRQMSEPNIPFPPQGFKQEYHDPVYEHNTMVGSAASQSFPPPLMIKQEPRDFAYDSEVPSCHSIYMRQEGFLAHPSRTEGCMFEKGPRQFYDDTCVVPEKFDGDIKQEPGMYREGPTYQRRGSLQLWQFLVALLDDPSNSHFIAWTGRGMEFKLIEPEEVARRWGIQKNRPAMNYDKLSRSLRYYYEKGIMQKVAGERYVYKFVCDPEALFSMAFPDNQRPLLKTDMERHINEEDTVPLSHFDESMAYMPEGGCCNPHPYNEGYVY
# Outline: as §1
sequence,measurement,setting,value
ATACAG,binding signal,FLI1,"1.16 fold enrichment (6-mer frequency, TF over GST control)"
same,binding signal,ELK1,"1.11 fold enrichment (6-mer frequency, TF over GST control)"
same,binding signal,GABPA,"1.29 fold enrichment (6-mer frequency, TF over GST control)"
same,binding signal,ERG,"1.16 fold enrichment (6-mer frequency, TF over GST control)"
same,binding signal,ELF1,"1.13 fold enrichment (6-mer frequency, TF over GST control)"
same,binding signal,EHF,"1.16 fold enrichment (6-mer frequency, TF over GST control)"
same,binding signal,SPI1,"1.12 fold enrichment (6-mer frequency, TF over GST control)"
same,binding signal,SPIB,"1.15 fold enrichment (6-mer frequency, TF over GST control)"
same,binding signal,ELK3,"1.07 fold enrichment (6-mer frequency, TF over GST control)"
same,binding signal,FEV,"1.14 fold enrichment (6-mer frequency, TF over GST control)"
same,binding signal,ETV5,"1.13 fold enrichment (6-mer frequency, TF over GST control)"
same,binding signal,HSF1,"1.02 fold enrichment (6-mer frequency, TF over GST control)"
same,binding signal,SPIC,"1.14 fold enrichment (6-mer frequency, TF over GST control)"
same,binding signal,ELF4,"1.18 fold enrichment (6-mer frequency, TF over GST control)"
same,binding signal,ELK4,"1.08 fold enrichment (6-mer frequency, TF over GST control)"
same,binding signal,ETV2,"1.24 fold enrichment (6-mer frequency, TF over GST control)"
same,binding signal,ELF3,"1.12 fold enrichment (6-mer frequency, TF over GST control)"
same,binding signal,CRX,"1.02 fold enrichment (6-mer frequency, TF over GST control)"
same,binding signal,ETV1,"1.11 fold enrichment (6-mer frequency, TF over GST control)"
